In all, about 48,000 compounds went through this assay and about 13,000 (27%) showed an effect of 50% or more. The list shows a part of the results.

The experiment concerns Wolbachia pipientis. Description: Anti-Wolbachia Cell-Based Screen. It counts as functional. The arrangement: scale not given: in the data most compounds retested in dose-response had high values. The following applies: 5 µM.
Consider `COC[C@]12COC[C@H]1CN(Cc1cccnc1OC)C2`, for which the “Percent Effect” value was 3.857%.

Take `O=C(O)C(F)(F)F.O=C1[C@H]2CN(Cc3cccs3)C[C@H]2CN1c1cncnc1`: the “Percent Effect” value is listed as 0.1136%.

Consider `COCCN1C[C@@H]2[C@@H](OC)CCN(Cc3cccc(C)n3)[C@@H]2C1.O=C(O)C(F)(F)F.O=C(O)C(F)(F)F.O=C(O)C(F)(F)F`, for which the “Percent Effect” value was 0.3153%.

On to `O=S1(=O)N(c2ccccc2)C[C@@H](O)[C@]12CCNC2`, for which the “Percent Effect” value amounted to 103.1%.

As to `Cl.O=C(C1CC=CC1)N1CCC2(CC1)CNCCO2`, the “Percent Effect” value was -11.15%.

Turning to `CCc1ncc(CN2CCC3(CCCN(CC4CCC4)C3)C2)cn1` (stereo not given), the “Percent Effect” value was determined as 67.34%.

For the compound `CCOC(=O)N1CCC2(CCNC2)C1.Cl` (stereo not given), the “Percent Effect” value is listed as -20.05%.

Turning to `Cc1cc(CN2C[C@@H]3COC[C@]3(CNS(C)(=O)=O)C2)no1.O=C(O)C(F)(F)F`, the “Percent Effect” value is listed as -0.4635%.

Regarding `CN1CCN(S(=O)(=O)C2CC2)Cc2cccnc21`, the “Percent Effect” value is 113.9%.

On to `Cc1nc(C)c(CC(=O)N2C[C@@H]3CC[C@H](C2)N(CC2CC2)C3)s1`, for which the “Percent Effect” value worked out at 5.812%.

For `CCN1CCC2(CC1)C(=O)Nc1ccc(C(=O)NC)cc12.O=C(O)C(F)(F)F`, the “Percent Effect” value came out at 117.8%.

For the compound `Cc1ccc(N2CCO[C@H]3CN(Cc4ccccn4)C[C@H]32)nn1.O=C(O)C(F)(F)F.O=C(O)C(F)(F)F.O=C(O)C(F)(F)F`, the “Percent Effect” value was -12.44%.

`CN(Cc1nc(C2CC2)no1)C(=O)CN1CC(c2ccccc2)CC1=O` (stereo not given): the “Percent Effect” value is listed as -16.31%.

Consider `CC(C)OCCNC1(c2ccc(Cl)cc2)CCOCC1`, for which the “Percent Effect” value is reported as 3.7%.

`O=C(C1CC(=O)N(c2ccccc2Br)C1)N1CCC2(CC1)OCCO2` (stereo not given): the “Percent Effect” value was -9.549%.

As to `O=C(O)C(F)(F)F.O=C(O)C(F)(F)F.c1cnc(N2CCCC3(CCN(CC4CC4)C3)C2)nc1` (stereo not given), the “Percent Effect” value is -2.531%.

Regarding `O=C(C1CCC1)N1CCO[C@@H]2CNC[C@@H]21`, the “Percent Effect” value is on record as 7.79%.

With `Cl.FC(F)(F)c1nc(C2CCCNC2)no1` (stereo not given), the “Percent Effect” value stood at 113.6%.

For `Cc1nc(C2(NCC(=O)NC(=O)NCC(F)(F)F)CCCCC2)no1`, the “Percent Effect” value is reported as 132.3%.

In the case of `Cc1oncc1C(=O)N[C@@H]1CN(CC2CC2)C[C@@H]2CCCO[C@@H]21.O=C(O)C(F)(F)F`, the “Percent Effect” value amounted to 91.11%.

As for `Fc1ccccc1CO[C@@H]1C[C@H]2CN(c3ncccn3)CCN2C1.O=C(O)C(F)(F)F`, the “Percent Effect” value was -0.171%.

Take `O=C(N1CCCC1)N1C[C@@H]2CCNC[C@@H]21`: the “Percent Effect” value is given as -24.15%.

As for `COCCNC(=O)c1cn(C(C)(C)C)c2ncccc12`, the “Percent Effect” value is given as 1.004%.

Turning to `CN(CC1Cc2ccccc2CN1C)C(=O)Cc1cccs1` (stereo not given), the “Percent Effect” value is 4.108%.

Turning to `CN1C[C@H](NC(=O)c2cscn2)[C@@H]2OCCC[C@@H]21.O=C(O)C(F)(F)F`, the “Percent Effect” value was found to be 111.9%.

Take `Fc1cccnc1N1CCC2(CNCCC2(F)F)C1` (stereo not given): the “Percent Effect” value is 8.279%.

Consider `COc1cccc(C2SCC(=O)Nc3ccsc32)c1` (stereo not given), for which the “Percent Effect” value is reported as -17.04%.

In the case of `CN1CCN(C[C@H]2CN3CC[C@H]2C[C@@H]3CNC(=O)c2ccco2)CC1`, the “Percent Effect” value is -8.219%.

Regarding `O=C(NCc1ccccn1)[C@@H]1COC[C@H]2CNC[C@H]21`, the “Percent Effect” value is -0.4259%.

Turning to `Cc1ncc(CN2CCC3(CCCN(CC4CCC4)C3)C2)cn1` (stereo not given), the “Percent Effect” value came out at 97.43%.

Turning to `Cc1nc(C2(NCc3ccc(C#N)cc3F)CCCCC2)no1`, the “Percent Effect” value is 2.337%.

As for `c1cncc(NCCNC2CCCNC2)c1` (stereo not given), the “Percent Effect” value was 1.696%.

In the case of `CS(=O)(=O)Cc1nc(CN2CC=C(c3ccccc3)CC2)cs1`, the “Percent Effect” value is 9.315%.

As for `CC(C)(O)CNc1ccc(C#N)c(C(F)(F)F)c1`, the “Percent Effect” value is given as 7.337%.

`CCCNC(=O)c1cn(C(C)(C)C)c2ncccc12`: the “Percent Effect” value worked out at 115.3%.

For `Cc1ncsc1CN1CCO[C@H]2[C@H](Oc3ccccn3)CC[C@@H]21.O=C(O)C(F)(F)F.O=C(O)C(F)(F)F`, the “Percent Effect” value is listed as -5.284%.

On to `O=C([C@H]1C[C@H]2OCC[C@H]2N(Cc2ccncc2)C1)N1CCCCO1`, for which the “Percent Effect” value is recorded as -15.5%.

As for `O=C(C1CC=CC1)N1CCC2(CC1)OCCO2`, the “Percent Effect” value was 105.5%.

Regarding `CNC(=O)CN1C(=O)CCC12CCCN(Cc1ccccn1)C2` (stereo not given), the “Percent Effect” value was -6.812%.

For the compound `Fc1cccc(CN2CCC3(CCN3c3ncccn3)C2)c1.O=C(O)C(F)(F)F` (stereo not given), the “Percent Effect” value stood at 74.85%.

Consider `COCCN1CCC12CCN(C(=O)c1ccc(C)nc1)C2.O=C(O)C(F)(F)F` (stereo not given), for which the “Percent Effect” value came to 107.4%.

Regarding `CC(C)n1[nH]c(=O)c2c1NC(=O)CSC2c1cccc(OCC(N)=O)c1` (stereo not given), the “Percent Effect” value was found to be 107.3%.

In the case of `O[C@@]1(CNCCCNc2cccnc2)CCCN2CCCC[C@@H]21`, the “Percent Effect” value is reported as 3.199%.

Regarding `O=C(CC1CC1)N[C@@H]1CN(Cc2ccccn2)C[C@@H]2CCCO[C@@H]21.O=C(O)C(F)(F)F.O=C(O)C(F)(F)F`, the “Percent Effect” value was -3.839%.

On to `Cc1c(C2SCC(=O)Nc3c2cnn3C(C)(C)C)cnn1C` (stereo not given), for which the “Percent Effect” value is 122.6%.

With `OCCCN(CCc1cccc(F)c1)C1CC1`, the “Percent Effect” value is on record as 110%.

In the case of `CN1CCC2(CCN(C(=O)c3cccnc3)C2)C1` (stereo not given), the “Percent Effect” value is 103.3%.

Regarding `CC(C)(C)c1n[nH]c(C2CN(CC3CCC3)CCO2)n1` (stereo not given), the “Percent Effect” value is 7.516%.

For `COc1ncccc1CN1CCC2(CC1)COCCN2C.O=C(O)C(F)(F)F.O=C(O)C(F)(F)F`, the “Percent Effect” value was -5.344%.

Turning to `COCCN1CCC12CCN(C(=O)Cc1cccs1)C2.O=C(O)C(F)(F)F` (stereo not given), the “Percent Effect” value was 10.38%.

For `CC[C@H](C)[C@@H](CO)NC(C)Cc1ccc(Cl)cc1` (stereo not given in full), the “Percent Effect” value stood at 125.5%.

On to `CC(C)CN1CCNC(=O)C12CCN(C(=O)c1ccccn1)CC2`, for which the “Percent Effect” value was found to be -2.981%.

`Cc1nc(CN2CCOC3(CCCC3)C2)oc1C`: the “Percent Effect” value was 98.63%.

As to `Cc1cc(C)nc(N2CCCC2c2cccnc2)n1` (stereo not given), the “Percent Effect” value is -35.57%.

For the compound `CCOCCN1C[C@H](C(=O)Nc2cccnc2)[C@@H]2CCO[C@@H]2C1.O=C(O)C(F)(F)F.O=C(O)C(F)(F)F`, the “Percent Effect” value is recorded as 4.673%.

The values above are taken from ChEMBL document CHEMBL3988442, “University of Dundee, Small-Polar-MMV Screening Library” (2021).
